Compound activity deposited in PubChem by The Scripps Research Institute Molecular Screening Center.
PLC-gamma1 inh – PLC-gamma1 enzyme inhibitors, primary screen, biochemical, fluorescence, purified enzyme | 370,000 tested, 0.84% active | inhibition, % at 12.2 µM | fluorogenic substrate | 1-phosphatidylinositol 4,5-bisphosphate phosphodiesterase gamma-1 (Homo sapiens), P19174; in the data active = inhibition above about 9.5%
MBD2 DNA inh – inhibitors of MBD2 binding to methylated DNA, primary screen, biochemical, TR-FRET, DNA-binding domain, human | Methyl-CpG-binding domain protein 2 (Homo sapiens), Q9UBB5 | MBD2 binding to methylated oligonucleotide | inhibition, % at 4.4 µM | 370,000 tested, 0.31% active; in the data active = inhibition above about 13%
Target sequence (Q9UBB5 whole entry, looked up, the tested form may be a part): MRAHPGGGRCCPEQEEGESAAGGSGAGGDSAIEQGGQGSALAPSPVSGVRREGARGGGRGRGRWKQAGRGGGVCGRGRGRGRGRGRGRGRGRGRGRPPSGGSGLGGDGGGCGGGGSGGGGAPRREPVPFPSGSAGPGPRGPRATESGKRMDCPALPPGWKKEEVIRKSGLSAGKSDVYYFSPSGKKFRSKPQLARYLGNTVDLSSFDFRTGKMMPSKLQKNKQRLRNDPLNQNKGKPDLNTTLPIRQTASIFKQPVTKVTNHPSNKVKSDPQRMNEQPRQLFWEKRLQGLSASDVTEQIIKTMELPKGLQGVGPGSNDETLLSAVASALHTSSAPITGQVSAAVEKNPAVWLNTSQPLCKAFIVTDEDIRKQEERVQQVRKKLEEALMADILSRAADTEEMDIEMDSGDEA
LEDGF integ inh – blockers of LEDGF/p75-dependent integrase strand transfer – biochemical, TR-FRET, high throughput, primary screen; TR-FRET IN-LEDGF/p75 DNA integration, Eu/Cy5; inhibition, % at 3.7 µM; 370,000 tested, 0.64% active;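 active = inhibition above the screen-wide mean plus 3 SD, cut at about 13% in these data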;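 note: signal is the Cy5 over europium emission ratio at 671 and 618 nm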
UHRF1 binding – UHRF1 methylated DNA binding inhibitors, primary screen, counter-screen for MBD2 inhibitor project, biochemical, TR-FRET, human UHRF1, single concentration | 370,000 tested, 0.75% active | AID 687016, 2013 | UHRF1 binding to methylated oligo | E3 ubiquitin-protein ligase UHRF1 (Homo sapiens), Q96T88 | inhibition, % at 4.4 µM;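 note: UHRF1 SRA domain binding a hemimethylated CpG hairpin DNA probe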
PLC-beta3 inh – human PLC-beta3 inhibitors, primary screen, biochemical, fluorescence; 1-phosphatidylinositol 4,5-bisphosphate phosphodiesterase beta-3 (Homo sapiens), Q01970; Purified PLC-beta3, fluorogenic substrate; inhibition, % at 12.2 µM; 370,000 tested, 0.18% active; AID 720704, 2013; in the data active = inhibition above about 11%
UHRF1 ctr MBD2 – UHRF1 methylated DNA binding inhibitors, counter-screen for MBD2 inhibitor project, biochemical, TR-FRET, human UHRF1; 1,000 tested, 25% active; inhibition, % at 4.4 µM; UHRF1 binding to methylated oligonucleotide; shares compounds with MBD2 DNA inh;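 note: UHRF1 SRA domain binding a labeled hemimethylated CpG hairpin DNA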
MBD2 confirm – inhibitors of MBD2 binding to methylated DNA, confirmation, biochemical, TR-FRET, DNA-binding domain, human; shares compounds with MBD2 DNA inh; inhibition, % at 4.4 µM; TR-FRET MBD2-DBD binding to methylated oligonucleotide; 1,000 tested, 26% active; in the data active = inhibition above about 14%
Hits are given with their value; – = inactive; · = no result given. Compounds with a hit are over-represented: about 2.4% of the library has one in this group of screens. Cut-off read from the data, not from the text of the source, unless noted: active = inhibition above about 21%; inactive = the rest.

SMILES	PLC-gamma1 inh	MBD2 DNA inh	LEDGF integ inh	UHRF1 binding	PLC-beta3 inh	UHRF1 ctr MBD2	MBD2 confirm
Cc1ccc(NC(=O)[C@@H]2CC(=O)O[C@@H]2c2ccccc2)cc1C	–	–	–	–	–	·	·
Cc1cc(NS(=O)(=O)C2CCN(C(=O)Cc3ccc(Cl)c(Cl)c3)CC2)no1	–	–	–	–	–	·	·
COc1cc2sc3cc(NCC[C@@H]4CCCN4C)ccc3c(=O)c2cc1OC	–	18	–	–	–	–	22
COc1ccc(N(C)S(=O)(=O)c2cccc(C(=O)Nc3nnc(C)s3)c2)cc1	–	–	–	–	–	·	·
OCCCNc1c2ccccc2nc2ccccc12	–	31	–	28	–	33	34
COc1ccc(Cc2c[nH]c(=O)[nH]c2=O)cc1	–	16	–	24	–	–	–
Cc1ccc(NC(=O)CSc2nc3[nH]c(=O)cc(O)c3s2)c(Br)c1	–	64	–	–	–	–	–
Clc1cccc(Cc2c(-c3cccc(Cl)c3)nc3ccc(Br)cn23)c1	–	–	–	–	–	·	·
CCc1ccccc1NC(=O)CN1CCN(C(=O)CNC(=O)c2ccccc2F)CC1	–	–	–	–	–	·	·
Oc1c(CN2CCOCC2)cc(-c2ccccc2)cc1CN1CCOCC1	–	–	–	–	–	·	·
CCc1nnc(NC(=O)CN2CCN(CC)CC2)s1	–	–	–	–	–	·	·
OC(CC#CCN1CCCCC1)(c1ccccc1)c1ccccc1	–	–	–	–	–	·	·
CC(C)(C)NC(=O)NC(=O)CSc1nnc(COc2ccccc2Cl)o1	–	21	–	31	–	–	–
C[C@H]1[C@H](NC(=O)c2cccc(Cl)c2)CC[C@@]23CCCN2C(=O)CCC[C@@H]13	–	–	–	–	–	·	·
CC1CCN(c2c(NCc3ccc(C(=O)NCc4ccco4)cc3)c(=O)c2=O)CC1	–	–	–	–	–	·	·
Cc1nn(CCc2n[nH]c(=S)n2-c2ccc(F)c(Cl)c2)c(C)c1[N+](=O)[O-]	–	–	–	–	–	·	·
CCN(CC)S(=O)(=O)c1ccc(N2CCOCC2)c(NC(=O)c2nn(C)c(=O)c3ccccc23)c1	–	14	–	–	–	–	–
O=C(CC1Sc2ccccc2NC1=O)NCc1cccc(Cl)c1 (stereo not drawn)	–	–	–	–	–	·	·
COc1ccc(NC(=O)CSc2nc3[nH]ncc3c(=O)n2-c2ccccc2OC)cc1OC	–	17	–	26	–	–	–
CCCCCCCCN1C(=O)[C@@H](CC(=O)NCc2ccc(OC)c(OC)c2)C[C@@]2(C(=O)OC)C1=C[C@H](COCc1ccccc1)O[C@@H]2C	–	–	–	–	–	·	·
O=C(NC1(C(F)(F)F)NC(=O)N(Cc2cccnc2)C1=O)c1ccncc1 (stereo not drawn)	–	–	–	–	–	·	·
Nc1ncnc2nc(SCc3ccccc3)[nH]c12	–	–	–	–	–	·	·
CCCc1c(C)[nH]c2ccc(C(=O)O)cc2c1=S	–	25	–	77	–	38	23
CN(C(=O)c1cccs1)c1ccccc1C(=O)O	–	16	–	32	–	–	–
COC(=O)C1CCN(C(=O)COC(=O)c2ccc(N3CCCC3=O)cc2)CC1	–	14	–	–	–	–	–
Cc1ccc(-n2nc3c(N4CCC(C(=O)NCCc5ccco5)CC4)nnc(C)c3c2C)cc1	–	16	–	–	–	–	–
O=C(Nc1ccc(N2CCN(Cc3ccccc3Cl)CC2)cc1)c1cccnc1	–	15	–	–	–	–	–
